Read-out in assay [1]: Macrophage colony-stimulating factor (MCSF), CSF1 (gene 1435)
The assay can be described thus: BSK_hDFCGF_MCSF: BioMAP Diversity Plus: hDFCGF Assay for Macrophage colony-stimulating factor (MCSF) Biomarker Activity (AID 2283060). Particulars: primary human foreskin fibroblasts; actives raise or lower the signal. A digest of the protocol:
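Human foreskin primary fibroblasts were treated with test chemical for 24 h, and M-CSF was then measured by ELISA. Data were fitted bidirectionally against DMSO as the negative control and activity baseline.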

A short description of assay [2]: BSK_hDFCGF_SRB: Viability Assessment in the BioMAP Diversity Plus: hDFCGF Assay (AID 2283061).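 Note: cells exposed to compound for 24 h before the read.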 Particulars: primary human foreskin fibroblasts. The essentials: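 Human foreskin primary fibroblasts were treated with compound and assessed 24 h after dosing. Total protein was measured by sulforhodamine B staining (0.1% SRB after 10% TCA fixation, 560 nm read) as a cytotoxicity marker, with bidirectional fitting against DMSO baseline.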

Read-out in assay [3]: TIMP metallopeptidase inhibitor 1 (TIMP1), TIMP1 (gene 7076)
Kind of assay: BSK_hDFCGF_TIMP1: BioMAP Diversity Plus: hDFCGF Assay for TIMP metallopeptidase inhibitor 1 (TIMP1) Biomarker Activity (AID 2283062). Particulars: primary human foreskin fibroblasts; actives raise or lower the signal. A digest of the protocol:
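Primary human foreskin fibroblasts in the hDFCGF system were dosed with compound for 24 h, then TIMP-1 was measured by ELISA. Activity was fitted bidirectionally relative to DMSO control; parallel SRB staining assessed cytotoxicity.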

Read-out in assay [4]: Monokine induced gamma interferon (MIG), CXCL9 (gene 4283)
Kind of assay: BSK_hDFCGF_MIG: BioMAP Diversity Plus: hDFCGF Assay for Monokine induced gamma interferon (MIG) Biomarker Activity (AID 2283063). The conditions noted are these: primary human foreskin fibroblasts; actives raise or lower the signal. A digest of the protocol: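 ELISA read-out of MIG from primary human dermal fibroblasts 24 h post-dosing. Gain or loss of signal fitted bidirectionally, DMSO as baseline.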

Read-out in assay [5]: Matrix Metallopeptidase 1 (MMP1), MMP1 (gene 4312)
The assay can be described thus: BSK_hDFCGF_MMP1: BioMAP Diversity Plus: hDFCGF Assay for Matrix Metallopeptidase 1 (MMP1) Biomarker Activity (AID 2283064). The conditions noted are these: primary human foreskin fibroblasts; actives raise or lower the signal. The essentials: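 hDFCGF primary fibroblasts (human foreskin); chemical added; 24 h; MMP1 by ELISA; bidirectional fit vs DMSO.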

Read-out in assay [6]: Vascular cell adhesion molecule 1 (VCAM1), VCAM1 (gene 7412)
The assay can be described thus: BSK_hDFCGF_VCAM1: BioMAP Diversity Plus: hDFCGF Assay for Vascular cell adhesion molecule 1 (VCAM1) Biomarker Activity (AID 2283065).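 For AC50: VCAM-1 protein level quantified by ELISA after 24 h chemical exposure.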 Particulars: primary human foreskin fibroblasts; actives raise or lower the signal. A digest of the protocol:
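Primary human foreskin fibroblasts (hDFCGF system) were dosed with chemical and VCAM-1 was measured by ELISA 24 h later. Bidirectional curve fitting used DMSO as negative control and activity baseline.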

Read-out in assay [7]: Plasminogen activator inhibitor-1 (PAI1), SERPINE1 (gene 5054)
Kind of assay: BSK_hDFCGF_PAI1: BioMAP Diversity Plus: hDFCGF Assay for Plasminogen activator inhibitor-1 (PAI1) Biomarker Activity (AID 2283066). The conditions noted are these: primary human foreskin fibroblasts; actives raise or lower the signal. A digest of the protocol:
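Human foreskin fibroblasts in the hDFCGF system were dosed with compound for 24 h; PAI-1 was quantified by ELISA. Bidirectional curve fitting used DMSO as negative control and baseline.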

Read-out in assay [8]: Intercellular Adhesion Molecule 1 (ICAM1), ICAM1 (gene 3383)
Kind of assay: BSK_KF3CT_ICAM1: BioMAP Diversity Plus: KF3CT Assay for Intercellular Adhesion Molecule 1 (ICAM1) Biomarker Activity (AID 2283067). Particulars: primary human keratinocytes with fibroblasts; actives raise or lower the signal. The essentials: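 Human keratinocyte plus foreskin fibroblast primary co-culture was exposed to chemical for 24 h. ICAM-1 was then quantified by ELISA, and the data were fit bidirectionally against DMSO as the negative control and baseline.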

Read-out in assay [9]: Interferon-gamma inducible Protein 10 (IP10), CXCL10 (gene 3627)
Kind of assay: BSK_KF3CT_IP10: BioMAP Diversity Plus: KF3CT Assay for Interferon-gamma inducible Protein 10 (IP10) Biomarker Activity (AID 2283068). Particulars: primary human keratinocytes with fibroblasts; actives raise or lower the signal. A digest of the protocol: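 ELISA read-out of IP-10 after 24 h chemical dosing of human skin primary co-culture (keratinocytes, foreskin fibroblasts). Gain or loss of signal relative to DMSO, bidirectional curve fit.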

Assay [10] can be described thus: BSK_KF3CT_SRB: Viability Assessment in the BioMAP Diversity Plus: KF3CT Assay (AID 2283069).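 Note: fitted for both signal gain and loss against DMSO baseline.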 Particulars: primary human keratinocytes with fibroblasts. A digest of the protocol:
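Keratinocytes co-cultured with foreskin fibroblasts (human primary); chemical added, 24 h; fix 10% TCA, stain 0.1% SRB, A560. Bidirectional fit vs DMSO.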

Read-out in assay [11]: Interleukin-1 alpha (IL1a), IL1A (gene 3552)
Kind of assay: BSK_KF3CT_IL1a: BioMAP Diversity Plus: KF3CT Assay for Interleukin-1 alpha (IL1a) Biomarker Activity (AID 2283070). The conditions noted are these: primary human keratinocytes with fibroblasts; actives raise or lower the signal. A digest of the protocol:
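Chemicals were dosed onto co-cultured human keratinocytes and foreskin fibroblasts, IL-1a was quantified by ELISA at 24 h, and activity was fitted in both directions relative to DMSO controls.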

Read-out in assay [12]: TIMP metallopeptidase inhibitor 2 (TIMP2), TIMP2 (gene 7077)
The assay can be described thus: BSK_KF3CT_TIMP2: BioMAP Diversity Plus: KF3CT Assay for TIMP metallopeptidase inhibitor 2 (TIMP2) Biomarker Activity (AID 2283071). The conditions noted are these: primary human keratinocytes with fibroblasts; actives raise or lower the signal. A digest of the protocol: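 Human primary keratinocyte/foreskin fibroblast co-culture dosed with chemical and sampled at 24 h. TIMP-2 levels quantified by ELISA; bidirectional fitting against DMSO negative control as baseline.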

Read-out in assay [13]: Matrix Metallopeptidase 9 (MMP9), MMP9 (gene 4318)
Kind of assay: BSK_KF3CT_MMP9: BioMAP Diversity Plus: KF3CT Assay for Matrix Metallopeptidase 9 (MMP9) Biomarker Activity (AID 2283074).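 For AC50: MMP9 protein level quantified by ELISA in the co-culture.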 The conditions noted are these: primary human keratinocytes with fibroblasts; actives raise or lower the signal. A digest of the protocol:
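Human keratinocyte/foreskin fibroblast co-culture; compound added; 24 h; MMP-9 by ELISA; bidirectional fit vs DMSO baseline.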

Read-out in assay [14]: urokinase plasminogen activator (uPA), PLAU (gene 5328)
Kind of assay: BSK_KF3CT_uPA: BioMAP Diversity Plus: KF3CT Assay for urokinase plasminogen activator (uPA) Biomarker Activity (AID 2283075). The conditions noted are these: primary human keratinocytes with fibroblasts; actives raise or lower the signal. The essentials: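 ELISA readout of uPA, analyzed for signal gain or loss relative to DMSO, from a human primary keratinocyte–foreskin fibroblast co-culture measured 24 h after chemical treatment.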

Read-out in a further assay: CD40, CD40 (gene 958)
The assay can be described thus: BSK_LPS_CD40: BioMAP Diversity Plus: LPS Assay for CD40 Biomarker Activity (AID 2283076). Particulars: primary human HUVEC with PBMC; actives raise or lower the signal. A digest of the protocol: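 Primary human umbilical vein endothelial cells co-cultured with peripheral blood mononuclear cells, LPS-stimulated, were dosed with chemical and read 24 h later. CD40 levels were measured by ELISA and fitted bidirectionally against DMSO as negative control and baseline.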

Read-out in assay [15]: E-selectin (Homo sapiens) (UniProt P16581)
Kind of assay: BSK_LPS_Eselectin: BioMAP Diversity Plus: LPS Assay for Eselectin Biomarker Activity (AID 2283077). Particulars: primary human HUVEC with PBMC; actives raise or lower the signal. The essentials: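 Human umbilical vein endothelial cells co-cultured with peripheral blood mononuclear cells under LPS stimulation; E-selectin measured by ELISA 24 h after chemical dosing. Activity fitted bidirectionally against DMSO as negative control and baseline.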

Read-out in assay [16]: Interleukin-8 (IL8), CXCL8 (gene 3576)
Kind of assay: BSK_LPS_IL8: BioMAP Diversity Plus: LPS Assay for Interleukin-8 (IL8) Biomarker Activity (AID 2283078). The conditions noted are these: primary human HUVEC with PBMC; actives raise or lower the signal. A digest of the protocol:
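Human umbilical vein endothelial cells co-cultured with PBMC were stimulated with LPS; IL-8 levels were measured by ELISA 24 h after chemical dosing. Activity was fitted bidirectionally against DMSO as negative control and baseline.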

The nature of assay [17]: BSK_LPS_SRB: Viability Assessment in the BioMAP Diversity Plus: LPS Assay (AID 2283079).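 Note: total protein by sulforhodamine B absorbance as a cytotoxicity measure; measured one day after compound addition; fitted in both directions against DMSO so loss or gain of signal counts.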 The conditions noted are these: primary human HUVEC with PBMC. A digest of the protocol:
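Human umbilical vein endothelial cells co-cultured with PBMC (LPS system) were dosed for 24 h. Total protein was stained with 0.1% sulforhodamine B after 10% TCA fixation, read at 560 nm, and fitted bidirectionally against DMSO baseline.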

Read-out in assay [18]: Interleukin-1 alpha (IL1a), IL1A (gene 3552)
Kind of assay: BSK_LPS_IL1a: BioMAP Diversity Plus: LPS Assay for Interleukin-1 alpha (IL1a) Biomarker Activity (AID 2283080). The conditions noted are these: primary human HUVEC with PBMC; actives raise or lower the signal. The essentials:
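Human umbilical vein endothelial cells co-cultured with peripheral blood mononuclear cells were LPS-stimulated and exposed to test chemicals for 24 h. IL-1 alpha was quantified by ELISA, with bidirectional curve fitting against DMSO as the negative control and baseline.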

Read-out in assay [19]: C-C motif chemokine 2 (Homo sapiens) (UniProt P13500)
Kind of assay: BSK_KF3CT_MCP1: BioMAP Diversity Plus: KF3CT Assay for Monocyte Chemoattractant Protein 1 (MCP1/CCL2) Biomarker Activity (AID 2283073). Particulars: primary human keratinocytes with fibroblasts; actives raise or lower the signal. A digest of the protocol:
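Human keratinocyte plus foreskin fibroblast primary co-culture exposed to chemical for 24 h. MCP-1 levels measured by ELISA. Bidirectional curve fitting relative to DMSO negative control as baseline.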

Molecules are shown by their SMILES. “And” between values parts separate entries of the source, which are not always exact repeats. Identical values can stand only once. Some compounds were tested as several samples or in several runs, with calls that do not always agree. The source made the active and inactive calls. Rule for the calls: active = hit-call score of the fitted dose curve at least 0.9, where 1 is the maximum; inactive = score below 0.9.

Sequence of E-selectin (Homo sapiens) (P16581 whole entry, looked up): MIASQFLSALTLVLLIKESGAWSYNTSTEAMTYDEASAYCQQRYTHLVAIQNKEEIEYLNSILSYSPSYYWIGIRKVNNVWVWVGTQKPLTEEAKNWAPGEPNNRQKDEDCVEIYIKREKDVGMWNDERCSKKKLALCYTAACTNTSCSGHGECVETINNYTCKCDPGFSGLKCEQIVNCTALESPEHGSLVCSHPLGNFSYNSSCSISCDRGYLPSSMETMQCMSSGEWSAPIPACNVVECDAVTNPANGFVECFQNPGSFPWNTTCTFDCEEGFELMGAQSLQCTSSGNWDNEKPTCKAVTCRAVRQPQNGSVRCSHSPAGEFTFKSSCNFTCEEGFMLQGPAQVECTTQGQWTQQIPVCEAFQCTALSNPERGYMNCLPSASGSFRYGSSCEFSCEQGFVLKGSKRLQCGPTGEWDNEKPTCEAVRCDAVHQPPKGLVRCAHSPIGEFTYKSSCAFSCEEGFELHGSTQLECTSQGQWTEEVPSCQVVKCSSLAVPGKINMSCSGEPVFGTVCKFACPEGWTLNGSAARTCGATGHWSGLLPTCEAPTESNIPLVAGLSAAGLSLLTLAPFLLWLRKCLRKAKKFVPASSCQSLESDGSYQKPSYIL

Consider `CCN(CCO)S(=O)(=O)C(F)(F)C(F)(F)C(F)(F)C(F)(F)C(F)(F)C(F)(F)C(F)(F)C(F)(F)F`, for which the concentration at half-maximal activity (AC50) in assay [1] was 23.2 µM (active) and 23.3 µM (active); in assay [2], 21.9 µM (active) and 2.95 µM (active); in [4] it was 22.1 µM (active) and 19.1 µM (active); in [5] it was 50.1 µM (active); in assay [6] it was 30 µM (active) and 12.8 µM (active); in assay [7] it was 37.2 µM (active) and 25.4 µM (active). In addition, the AC50 in [9] is 33.7 µM (active) and 30 µM (active); in assay [11], 20.8 µM (active) and 30 µM (active); in [13] it was 21.7 µM (active) and 20.9 µM (active); in [15] it was 5.95 µM (active); in assay [17], 39.4 µM (active) and 38.2 µM (active); in [18] it was 23.7 µM (active) and 5.83 µM (active). Further, the outcome in assay [3], in assay [5], in assay [8], in [10], in [12] and in assay [14] was inactive. Moreover, the outcome in the assay with CD40, CD40 (gene 958) is “inactive”; in assay [15], “inactive”; in assay [16], “inactive”.

Consider `OCC(O)CC(F)(F)C(F)(F)C(F)(F)C(F)(F)C(F)(F)C(F)(F)C(F)(F)C(F)(F)F` (stereo unspecified), for which the outcome in assay [1], in assay [2], in [3], in assay [4], in [5] and in [6] was inactive. Also, the outcome in assay [7], in [8], in [9], in [10], in [11] and in [12] was inactive. Further, the outcome is “inactive” in assay [13]; “inactive” in assay [14]; “inactive” in the assay with CD40, CD40 (gene 958); “inactive” in assay [15]; “inactive” in assay [16]; “inactive” in assay [17]. Moreover, in assay [18], the result was inactive. Besides, the AC50 in assay [11] is 166 nM (active).

Turning to `O=C1c2c(O)ccc(Nc3ccc(CCO)cc3)c2C(=O)c2c([N+](=O)[O-])ccc(O)c21`, the AC50 was 8.52 µM (active) in assay [1]; 20 µM (active) in [2]; 20 µM (active) in assay [3]; 29.5 µM (active) in [4]; 9.03 µM (active) in [6]; 15.2 µM (active) in assay [8]. Besides, the AC50 was 27 µM (active) in [9]; 0.54 µM (active) in assay [12]; 20 µM (active) in [13]; 8.34 µM (active) with CD40, CD40 (gene 958); 20 µM (active) in [15]; 3.97 µM (active) in assay [17]. Besides, the result in assay [5], in assay [7], in assay [10], in [11], in assay [19] and in assay [14] was inactive. The result in assay [16] and in assay [18] was inactive.

Broadly, the AC50 is the concentration giving half of the maximal activity seen.

These data come from PubChem BioAssay (EPA / NIEHS).
